Many of the other results were omitted from the sample, so hits are more common in it than they were.
Giardia FBPA inh – qHTS Assay for Inhibitors of Fructose-1,6-bisphosphate Aldolase from Giardia Lamblia; hit rate 0.71% among 290,000; A8B2U2; Potency, µM (highest dose often 59.6 µM), usual class: inhibitors; purified Giardia FBPA; note: nearly all actives have a fitted effect of over 55% in size
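40 nM FBPA preincubated 10 min at RT with compound (up to 57.5 uM final), then substrate plus GAPDH/TPI/NAD/arsenate coupling and diaphorase/resazurin added. Fluorescence read after 20 min at RT, 525/598 nm.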
Shiga toxin inh – A qHTS for Small Molecule Inhibitors of Shiga Toxin. Vero cells, Shiga toxin protein synthesis inhibition reporter. inhibition, % at 38.7 µM. hit rate 9.2% among 290,000; in the data active = inhibition mostly above about 28%, no sharp cut-off; inactive = mostly below about 43%
RE007 growth inh – qHTS Assay for Inhibitors of the HIV-1 protein Vpr; S. pombe RE007 Vpr strain, BacTiter-Glo ATP luminescence, 24 h; Potency, µM (highest dose often 92.2 µM), hits mostly inhibitors; hit rate 0.21% among 360,000; AID 651644, 2012; active = well fitted falling curve with a large enough effect; inconclusive = small, poorly fitted or top-dose-only effect; inactive = no such curve, though single readings can be large or run the other way; note: nearly all actives have a fitted effect of over 50% in size
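Fission yeast RE007 carrying one integrated HIV-1 vpr copy, seeded at OD 0.01 in PMG+AL medium with 23 nL pinned compound. Grown 24 h at 30 degrees; viability read by BacTiter-Glo luminescence after 5 min.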
LmPK inhibitor – qHTS Assay for Inhibitors of Leishmania Mexicana Pyruvate Kinase (LmPK). Q27686. purified LmPK, Kinase-Glo ATP luminescence, 1 h. Potency, µM (titrated, usually from 57.5 µM), usual class: inhibitors. hit rate 0.37% among 290,000. AID 1721, 2009
Target sequence (Q27686 whole entry, looked up): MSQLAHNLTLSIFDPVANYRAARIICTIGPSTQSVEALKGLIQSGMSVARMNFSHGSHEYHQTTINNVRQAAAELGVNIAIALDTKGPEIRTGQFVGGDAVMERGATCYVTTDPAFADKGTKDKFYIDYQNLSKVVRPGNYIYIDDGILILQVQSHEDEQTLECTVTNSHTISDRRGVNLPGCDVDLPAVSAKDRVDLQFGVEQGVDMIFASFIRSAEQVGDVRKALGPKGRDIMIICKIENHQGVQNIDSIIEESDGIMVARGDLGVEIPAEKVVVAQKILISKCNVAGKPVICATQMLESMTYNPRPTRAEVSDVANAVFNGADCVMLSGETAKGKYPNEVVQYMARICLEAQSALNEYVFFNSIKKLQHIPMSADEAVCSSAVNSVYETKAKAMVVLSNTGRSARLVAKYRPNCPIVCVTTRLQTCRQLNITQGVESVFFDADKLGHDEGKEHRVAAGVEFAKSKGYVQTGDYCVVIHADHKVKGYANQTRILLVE
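ATP generated from ADP (0.1 mM) and PEP (0.5 mM) by 0.1 nM LmPK over 1 h at room temperature (pH 7.2 imidazole buffer) was detected by coupled luciferase luminescence. Values were normalized to uninhibited and no-enzyme wells.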
TbPYK inhibitor – qHTS of Trypanosoma Brucei Inhibitors | pyruvate kinase (Trypanosoma brucei), Q57TT1 | AID 624173, 2012 | TbPYK enzyme, Kinase-Glo Plus ATP luminescence, 45 min | Potency, µM (highest dose often 76.8 µM), most hits filed as inhibitors | hit rate 0.12% among 410,000; note: nearly all actives have a fitted effect of over 50% in size
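Enzyme and substrate buffer are dispensed first and compound is pin-transferred. ADP at 130 uM final then starts the reaction, which runs 45 min at room temperature. Detection reagent is added for 10 min before luminescence is imaged.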
Cycloheximide cs – Cycloheximide Counterscreen for Small Molecule Inhibitors of Shiga Toxin; cell reporter, cycloheximide protein synthesis inhibition counterscreen; max response, %; hit rate 12% among 300,000; AID 2314, 2010; in the data active = max response mostly above about 13%, no sharp cut-off; inactive = mostly below about 14%; note: read at 38.3 µM for the half of the compounds with a filed dose
Numbers stand for hits; – = inactive; ? = inconclusive; · = not tested or not shown; + = active, no number. Unless noted, calls come from the whole dose curve; as a rule, active = well fitted curve in the direction sought with a large enough effect; inconclusive = small, poorly fitted or top-dose-only effect, or another doubt; inactive = no such curve, though single readings can be large; an effect the other way counts as inactive or inconclusive.

SMILES	Giardia FBPA inh	Shiga toxin inh	RE007 growth inh	LmPK inhibitor	TbPYK inhibitor	Cycloheximide cs
Nc1cc(Cl)ccc1Oc1ccc2ccccc2c1	–	41	?	–	–	34
O=C(C1=C[C@@H](c2csc3ccccc23)C[C@@H](OCc2ccc(CO)cc2)O1)N1CCN(Cc2ccccc2)CC1	–	–	–	–	–	–
CC1CCC/C(=N\Nc2ccc(Cl)c(C(=O)O)c2)C1 (stereo not given)	–	59.8	?	–	–	165.0
Cc1c(NC(=O)c2cc(-n3cnnc3)ccc2Cl)cccc1-c1nc2ccccc2o1	–	–	–	–	–	18
COc1ccc(NC(=O)Cn2c(=O)n(Cc3ccco3)c(=O)c3sc4ccccc4c32)cc1OC	·	·	·	·	–	·
O=c1[nH]c2ccc(NCc3ccc(F)cc3)cc2[nH]1	–	41.1	–	–	–	12.6
O=C(CNC(=O)c1ccccc1Cl)c1ccccc1	–	65	–	–	–	50
Fc1ccccc1-n1ncc2c1ncn1nc(COc3ccc(Cl)cc3)nc21	·	·	·	·	–	·
CCOc1cc(C(=O)Nc2ccc3c(c2)OCO3)ccc1OC(F)F	–	–	–	–	–	23
Cc1ccccc1Cn1c(=O)n(CCC(=O)NCc2ccco2)c(=O)c2sccc21	·	·	·	·	–	·
Cc1ccccc1-c1cc(N2CCNCC2)ncn1	–	·	·	·	·	·
Cc1ccc(OCCCCN2CCCCC2)cc1	–	–	–	–	–	–
CSc1nnc(-c2ccc(Cl)cc2Cl)o1	·	–	?	–	–	52
O=C(N/N=C/c1cccc(C(F)(F)F)c1)c1ccc(O)cc1	–	–	–	–	–	–
O=C(CN1C(=O)NC2(CCCCCC2)C1=O)c1ccc2c(c1)OCCO2	–	117.9	–	–	–	36.0
CC(=O)NC1=NC(=O)/C(=C/c2cc(C)n(-c3ccc(NC(C)=O)cc3)c2C)S1	–	–	–	?	–	33
Cc1nc2c3cnn(-c4ccc(C)c(C)c4)c3ncn2n1	–	70	–	–	–	29
COc1ccc(NC(=O)c2ccccc2F)cc1Cl	–	35	?	?	–	29
CCC(CC)C(=O)NCCc1cc2ccc(C)cc2[nH]c1=O	–	–	–	–	–	–
COc1ccc(S(=O)(=O)Nc2cccc(-c3ccc(N4CCCCCC4)nn3)c2)cc1	·	·	·	·	–	·
O=C(CSc1nnnn1-c1ccc2c(c1)OCO2)NCc1cccs1	–	+	–	–	–	27
COc1ccc(-n2cc(C(=O)NCc3ccc(Cl)cc3)c3ccccc3c2=O)cc1	·	·	·	·	–	·
CCc1ccc(NC(=O)Cn2c(=O)n(Cc3ccc(C)cc3)c(=O)c3cccnc32)cc1	·	·	·	·	–	·
CCOc1ccccc1CNC(=O)c1nc(-c2ccc(Cl)cc2)n2c1CCCCC2	·	·	·	·	–	·
O=C(Nc1ccc(F)cc1)c1ccccc1	–	103	–	–	–	44
SMILES	Giardia FBPA inh	Shiga toxin inh	RE007 growth inh	LmPK inhibitor	TbPYK inhibitor	Cycloheximide cs
Oc1ccc(/C=N/Nc2cccc(Cl)n2)c(O)c1	–	47	–	–	–	42
CCOC(=O)Cn1c(=O)n(-c2ccccc2OC)c2nc(-c3ccccc3)nc(C(N)=O)c21	·	·	·	·	–	·
Cc1ccc2cc3cc(C(=O)N4CCN(Cc5ccccc5)CC4)sc3nc2c1	–	–	–	–	–	–
COC(=O)c1cccc(-n2cnnn2)c1	–	–	–	–	–	–
Cc1ccc(NC(=O)c2cc3cc(OC(F)(F)F)ccc3[nH]2)cc1	–	–	–	–	–	–
CCOc1ccc2c(c1)C(C)=CC(C)(C)N2C(=O)Nc1ccccc1	?	–	?	–	–	29
O=C(COC(=O)c1c(Cl)cccc1Cl)Nc1ccccc1Br	–	–	–	–	–	26
O=C(c1cc(-c2ccc(Cl)c(Cl)c2)on1)N1CCCCCC1	–	36	–	–	–	20
c1ccc(-c2csc(Nc3cccnc3)n2)nc1	–	44	–	–	–	35
O=c1cc(O)cc(/C=C/c2ccc(O)c(O)c2)o1	–	·	·	·	·	·

Screens (PubChem BioAssay)
